rRNA inh HTS: reduced GFP signal of wild-type E. coli, primary screen, bacterial rRNA inhibitor project, GFP/RFP fluorescence, OD600, single point | AID 720706, 2013 | GFP signal change (wild-type ribosome), % (test concentration not listed) | E. coli WT GFP vs humanized-ribosome RFP mutants, 24 h; hits give low values; DMSO median 0, no signal -100 | 350,000 tested, 1.6% active;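 active = significant combined selectivity score with lowered wild-type GFP, culture density cut under 30%, mutant RFP and density less affected; inactive = any of these conditions unmet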
Wnt bcat act: Wnt/beta-catenin pathway activators, primary screen, cell-based, plate reader, single point. Wnt/beta-catenin reporter cell assay, activator. activation, % at 9.35 µM. 300,000 tested, 1.2% active; in the data active = activation above about 30%, passing the limit was not always enough;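 note: 0% = neutral control wells and 100% = positive control wells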
AF4-AF9 inh: inhibitors of AF4 peptide binding to AF9, primary screen, biochemical, AlphaScreen, biotin-AF4 peptide, FLAG-AF9, single point; inhibition, % at 10 µM; 350,000 tested, 0.47% active; AID 651704, 2012;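 active = every replicate reaching a set inhibition limit, whatever the replicate mean, cut at about 25% in these data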;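 note: 0% = plate neutral control median and 100% = total signal loss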
MITF TRPM1 HTS: activators of MITF-driven TRPM1 promoter reporter, primary screen, cell-based, SK-MEL-5, luciferase, single point. SK-MEL-5 TRPM1-promoter luciferase, 24 h; % of positive control, neutral wells = 0. activation, % at 12.5 µM. 300,000 tested, 0.75% active;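 active = mean activation of at least 80% with every replicate also reaching 80%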;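 note: 0% = neutral control wells and 100% = parthenolide positive control wells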
esBAF inh: Bmi1 luciferase reporter increase in mESCs, primary screen, esBAF inhibitor project, mouse ES cells, Bmi1 luciferase knock-in, single point | 24 h; 100% = twice the neutral-well signal | reporter increase, % at 12.5 µM | 350,000 tested, 2% active | AID 602393, 2012; in the data active = activation above about 40%;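 note: 0% = median of the plate's neutral control wells and 100% = double that signal; a rise in the Bmi1 reporter signal indicates esBAF inhibition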
The depositor's hits bear a star. An excerpt weighted towards active compounds, which were near 3.7% of everything screened.

What do the screens show for `CCc1nnc(NC(=O)C2CCCN(C(=O)c3ccc(Cl)cc3)C2)s1` (configuration not stated)?
rRNA inh HTS: -11; Wnt bcat act: -2; AF4-AF9 inh: -3; MITF TRPM1 HTS: 60; esBAF inh: 50*

Results for CCOC(=O)C1CCN(C(=S)NC2CC3C=CC2C3)CC1 (configuration not stated) ?
rRNA inh HTS: 1; Wnt bcat act: 0; AF4-AF9 inh: 32*

What do the screens show for `COc1ccc(NC(=O)n2ncc3c(C)cccc32)cc1`?
rRNA inh HTS: 0; Wnt bcat act: 39*; AF4-AF9 inh: 0; MITF TRPM1 HTS: 38; esBAF inh: 39

Results for CN(C)CCCN(C(=O)c1cccs1)c1nc(-c2ccccc2)cs1 ?
MITF TRPM1 HTS: 45; esBAF inh: 0

Results for NC(=O)c1ccsc1NC(=O)CSc1ccccc1F ?
rRNA inh HTS: -16; Wnt bcat act: 25; AF4-AF9 inh: -1; MITF TRPM1 HTS: 61; esBAF inh: 75*

Results for Fc1cccc(Cc2noc(CN3CCCN(C4Cc5ccccc5C4)CC3)n2)c1 ?
rRNA inh HTS: 5; Wnt bcat act: -3; AF4-AF9 inh: 2; MITF TRPM1 HTS: -3

Results for C=CCc1ccc(OCCCCN2CCC(C)CC2)c(OC)c1 ?
Wnt bcat act: -9; MITF TRPM1 HTS: 11

Results for N#CCn1nnc(-c2ccc3c(c2)OCO3)n1 ?
Wnt bcat act: 6; esBAF inh: 8

What do the screens show for `COc1ccc(NC2=C(C(C)=O)C(c3ccc(OC)c(OC)c3)C(C(C)=O)C(C)(O)C2)cc1` (configuration not stated)?
Wnt bcat act: 4; MITF TRPM1 HTS: 1; esBAF inh: 2

What do the screens show for `CCOc1ccc(-n2c(-c3ccccc3)nnc2-c2ccccc2)cc1`?
rRNA inh HTS: 5; MITF TRPM1 HTS: -6

What do the screens show for `C[C@H]1CCCCO[C@@H](CN(C)S(=O)(=O)c2cn(C)cn2)[C@@H](C)CN([C@@H](C)CO)C(=O)c2cc(NC(=O)Nc3ccc(F)cc3)ccc2O1`?
rRNA inh HTS: -2; AF4-AF9 inh: 5; esBAF inh: -3

What do the screens show for `O=C(c1cnsn1)N1CCC(CO)(Cc2cccc(F)c2)CC1`?
rRNA inh HTS: -2; Wnt bcat act: 50*; AF4-AF9 inh: 4; MITF TRPM1 HTS: 114*; esBAF inh: 70*

Results for Fc1ccc(CN2CCN(c3ncnc4scc(-c5ccccc5)c34)CC2)cc1 ?
rRNA inh HTS: -52; Wnt bcat act: -6; AF4-AF9 inh: inconclusive; esBAF inh: 0

Results for Cc1cc(O)ccc1Nc1cc(-c2cccc(N(C)C)c2)ncn1 ?
rRNA inh HTS: 6; Wnt bcat act: 0; AF4-AF9 inh: 1; esBAF inh: 55*

How did CCOc1ccc(N(CC(=O)NC(C(C)C)C(C)C)S(=O)(=O)c2ccc(OC)c(OC)c2)cc1 do in these assays?
rRNA inh HTS: -30*; Wnt bcat act: -3; AF4-AF9 inh: -8; MITF TRPM1 HTS: -2

What do the screens show for `CCN(CC)c1cc(C)c(C#N)c2nc3ccccc3n12`?
rRNA inh HTS: 0; Wnt bcat act: 36*; AF4-AF9 inh: -1; MITF TRPM1 HTS: -3; esBAF inh: -5

How did O=C(NCCOc1ccccc1)c1ccccc1Cl do in these assays?
rRNA inh HTS: 13; Wnt bcat act: 35*; AF4-AF9 inh: -1; MITF TRPM1 HTS: 71; esBAF inh: -6

Results for CCOC(=O)c1ccc(CC(=O)c2ccc(O)c(O)c2O)o1 ?
rRNA inh HTS: -12; Wnt bcat act: -2; AF4-AF9 inh: -15; MITF TRPM1 HTS: -8

What do the screens show for `O=C(NCCN1CCOCC1)c1cc(-c2ccccc2)on1`?
Wnt bcat act: 47*; MITF TRPM1 HTS: 7; esBAF inh: 19

Results for CSc1nsc(SCC(=O)Nc2ccc(C(C)=O)cc2)n1 ?
MITF TRPM1 HTS: 37; esBAF inh: 48*

Screens deposited in PubChem by Broad Institute.
